# Screens deposited in PubChem by National Center for Advancing Translational Sciences (NCATS).
# hNpr1 antagonist – Natriuretic polypeptide receptor (hNpr1) antagonism - Primary qHTS; Atrial natriuretic peptide receptor 1 (Homo sapiens), P16066; HEK293 hNpr1 GloSensor cGMP, ANP-stimulated luminescence; Potency, µM (top dose mostly 46.3 µM), without a hit: at the highest dose activity change, negative = inhibition, usual class: inhibitors; actives 1.6% (n = 76,000); calls by dose curve; further: nearly all actives have a fitted effect of over 60% in size
#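 HEK293 cells stably expressing human Npr1 and cGMP GloSensor pGS-40F, loaded 2 h with 2% GloSensor reagent, given compound 30 min at room temperature. Luminescence read before and 20 min after 0.1 nM hNppA.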
# 3T3 cytotox – Cytotoxic Profiling in NIH 3T3 Cell Line of Diverse Libraries Using Quantitative High-Throughput Screening; actives 4.3% (n = 94,000); NIH 3T3 viability, CellTiter-Glo ATP luminescence, 48-72 h; Potency, µM (series often up to 96.7 µM), for inactives: at the highest dose activity change, negative = cytotoxicity, most hits filed as inhibitors; further: nearly all actives have a fitted effect of over 55% in size
#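 Cells were seeded at 400 per well, treated with pin-transferred compound, and kept 48 or 72 hr at 37 °C before CellTiter-Glo addition and luminescence imaging of cellular ATP.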
# HEK293 tox – Cytotoxic Profiling in HEK 293 Cell Line of Diverse Libraries Using Quantitative High-Throughput Screening; HEK 293 viability, ATP luminescence (CellTiter-Glo), 48-72 h; Potency, µM (titrated, usually from 115 µM), without a hit: at the top dose activity change, negative = cytotoxicity, most hits filed as inhibitors; actives 6.6% (n = 94,000); further: nearly all actives have a fitted effect of over 60% in size
#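 CellTiter-Glo luminescence (cellular ATP) was read after 48 or 72 hr of compound exposure at 37 degree Celsius. Cells were HEK 293 plated at 250 cells/well.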
# FLuc inh – Firefly luciferase inhibition profiling of diverse chemical library using quantitative high-throughput screening; Luciferin 4-monooxygenase (Photinus pyralis), P08659; purified P. pyralis luciferase, luminescence, biochemical; Potency, µM (highest dose often 115 µM), hits mostly inhibitors; actives 2.5% (n = 76,000); AID 1347043, 2019; further: nearly all actives have a fitted effect of over 65% in size
# Target sequence (P08659 whole entry, looked up): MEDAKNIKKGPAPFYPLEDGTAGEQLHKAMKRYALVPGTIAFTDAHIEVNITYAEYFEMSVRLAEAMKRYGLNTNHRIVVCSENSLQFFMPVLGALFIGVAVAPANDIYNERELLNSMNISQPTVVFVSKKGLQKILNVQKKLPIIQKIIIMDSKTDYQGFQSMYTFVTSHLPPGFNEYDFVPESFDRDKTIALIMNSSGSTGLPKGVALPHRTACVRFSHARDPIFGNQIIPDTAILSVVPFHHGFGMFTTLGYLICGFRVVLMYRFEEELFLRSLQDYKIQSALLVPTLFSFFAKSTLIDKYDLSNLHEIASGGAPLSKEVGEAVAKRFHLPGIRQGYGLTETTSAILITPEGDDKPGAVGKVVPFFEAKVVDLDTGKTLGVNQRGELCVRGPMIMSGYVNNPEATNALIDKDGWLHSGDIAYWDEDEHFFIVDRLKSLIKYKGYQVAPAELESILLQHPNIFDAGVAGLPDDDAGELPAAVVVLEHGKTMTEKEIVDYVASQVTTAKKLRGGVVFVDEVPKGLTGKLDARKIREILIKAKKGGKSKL
#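 Luminescence read by CCD imaging after purified firefly luciferase (10nM final) was added to substrate buffer holding 10uM D-luciferin and 10uM ATP, pH 7.5, pre-dosed with compound.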
# Active calls of the source: *; i = inactive; ? = inconclusive; . = not tested or not shown; [ ] = remark or other dose. A selection: hits, their analogues and other compounds. The true share with any hit is near 11%. Unless noted, the call rests on the fitted dose curve; in most records, active means well fitted curve in the direction sought with a large enough effect; inconclusive means small, poorly fitted or top-dose-only effect, or another doubt; inactive means no such curve, though single readings can be large; an effect the other way counts as inactive or inconclusive. On the % scale 0 is the no-effect control and ±100 the full control effect; potency means the concentration at half of the fitted maximal effect.
SMILES,hNpr1 antagonist,3T3 cytotox,HEK293 tox,FLuc inh
COc1cc2c(cc1CCc1ccccc1)N(C(=O)C1CCC(C)CC1)CC21CCN(C(C)=O)CC1 (stereo not drawn),?,31.6µM*,39.8µM*,i
COc1cc2c(cc1CCc1ccccc1)N(C(=O)C(C)C)CC21CCN(C(C)=O)CC1,4.4%[70.6 µM],-98.1%[138 µM],89.1µM*,i
CCOC(=O)[C@H]1CN(C(=O)NC2CCCC2)[C@]2(C)C(=O)N(CC3CC3)c3ccccc3[C@H]12,.,?,31.6µM*,.
CCC(CC)c1cc([C@H]2CN3CC[C@H]2C[C@@H]3CNC(=O)CCCC(=O)O)nc(-c2ccncc2)n1,2.3%,1.4%,i,i
CCNC(=O)NC[C@H]1C[C@@H]2CCN1C[C@@H]2c1cc(-c2ccc3ccccc3c2)nn1C,1.9%[70.6 µM],31.6µM*,39.8µM*,i
COc1ccc(CN(Cc2ccc(OC)cc2)C[C@H]2C[C@@H]3CCN2C[C@@H]3c2cc(C3CCCC3)nn2C)cc1,1.5%,20µM*,25.1µM*,i
COc1cc2c(cc1Oc1ccccc1)NC(=O)C21CCN(c2ncccn2)CC1,-30.3%[70.6 µM],79.4µM*,?,i
CC(=O)NC[C@H]1C[C@@H]2CCN1C[C@@H]2c1cc(-c2cccs2)nn1C,1.9%[70.6 µM],?,-5.3%[172 µM],i
O=C(Nc1cccc(C(F)(F)F)c1)OC[C@H]1C[C@@H]2CCN1C[C@@H]2c1cc(C2CCCC2)nc(-c2ccncc2)n1,?,?,3.98µM*,i
Cn1nc(C2CCCCC2)cc1[C@H]1CN2CC[C@H]1C[C@@H]2CNC(=O)c1cccs1,-2.4%[70.6 µM],?,100µM*,i
COc1ccc(NC(=O)NC[C@H]2C[C@@H]3CCN2C[C@@H]3c2cc(-c3ccc(OC)c(OC)c3)nn2C)cc1,7.7%,?,?,i
CC(C)c1ccc(NC(=O)OC[C@H]2C[C@@H]3CCN2C[C@@H]3c2cc(C3CCCC3)nc(-c3ccncc3)n2)cc1,-24.1%,4.47µM*,3.55µM*,?
COc1cc2c(cc1OCc1ccccc1)NC(=O)C21CCN(Cc2cccc(O)c2)CC1,1.2%,22.4µM*,35.5µM*,?
Cc1nn(C)c2ncnc(NCCc3c[nH]c(=O)[nH]c3=O)c12,-1.0%,-0.5%,-5.4%,i
O=S(=O)(NC[C@H]1C[C@@H]2CCN1C[C@@H]2CN1CCc2ccccc2C1)c1ccc(Cl)cc1,3.7%,22.4µM*,22.4µM*,i
CCOC(=O)[C@H]1CN(C(=O)OCc2ccccc2)[C@]2(C)C(=O)Nc3ccccc3[C@H]12,.,-24.5%[46.1 µM],?,.
CCN1C2CCC1CN(C(=O)c1ccncc1)C2,.,i,3.3%[172 µM],.
COc1cc2c(cc1OCc1ccccc1)NC(=O)C21CCN(Cc2ccccc2)CC1,-25.2%[70.6 µM],31.6µM*,31.6µM*,i
COc1cc2c(cc1OCc1ccccc1)N(C(=O)c1ccnn1C)CC21CCN(C)CC1,0.4%,?,?,i
COc1cc2c(cc1OCC1CC1)NC(=O)C21CCN(Cc2ccncc2)CC1,4.4%[70.6 µM],-26.2%[138 µM],?,i
COc1ccccc1-c1cc([C@H]2CN3CC[C@H]2C[C@@H]3CNS(C)(=O)=O)n(C)n1,6.8%[70.6 µM],-13.1%[174 µM],i,i
COc1cc2c(cc1OCc1ccccc1)NC(=O)C21CCN(c2ccnc(C)n2)CC1,?,?,28.2µM*,?
COc1cc2c(cc1OCc1ccncc1)NC(=O)C21CCN(Cc2cccc(O)c2)CC1,-20.2%,?,?,i
COc1cc2c(cc1OCc1ccccc1)N(C(=O)c1cccc(N(C)C)c1)CC21CCN(C)CC1,2.8%,11.2µM*,?,i
O=C(c1cccs1)N1[C@H]2CC[C@@H]1c1cnc(-c3ccc(F)cc3)nc1C2,11.2µM*,?,?,?
SMILES,hNpr1 antagonist,3T3 cytotox,HEK293 tox,FLuc inh
COc1cccc([C@H]2CN(C(=O)Cc3cnc[nH]3)[C@@H]3C4CCN(CC4)[C@H]23)c1,4.0%,1.9%,-4.3%,i
COCCNC(=O)N1CCC2(C1)C(=O)N(C)c1ccc(OC)cc12 (stereo not drawn),-1.7%,4.8%,0.7%,i
CC(C)(C)c1ccc(NC(=O)OC[C@H]2C[C@@H]3CCN2C[C@@H]3c2cc(C3CCCC3)nc(-c3ccncc3)n2)cc1,4.5%,20µM*,20µM*,?
COc1cc2c(cc1OC1CCCC1)NC(=O)C21CCN(C(C)=O)CC1,-6.4%[70.6 µM],?,-33.7%[172 µM],i
CCCCCC(=O)N1C[C@H](C(=O)OCC)[C@H]2c3ccccc3N(CC3CC3)C(=O)[C@]21C,.,?,31.6µM*,.
Cn1nc(-c2ccc3ccccc3c2)cc1[C@H]1CN2CC[C@H]1C[C@@H]2CNC(=O)Nc1ccccc1,0.2%,20µM*,?,i
COc1cc2c(cc1OCc1ccccc1)NC(=O)C21CCN(Cc2c(C)noc2C)CC1,?,?,25.1µM*,?
COc1cc2c(cc1-c1ccc(O)c(F)c1)NC(=O)C21CCN(C(C)=O)CC1,-9.1%[70.6 µM],28.2µM*,-24.2%[172 µM],i
COc1cc2c(cc1Oc1ccccc1)NC(=O)C21CCN(c2ncc(C(C)C)cn2)CC1,6.9%,?,?,i
COc1cc2c(cc1OCc1ccccc1)N(C(=O)c1cnn(C)c1)CC21CCN(C)CC1,-0.6%,?,?,i
CS(=O)(=O)NC[C@H]1C[C@@H]2CCN1C[C@@H]2CN1CCc2ccccc2C1,7.9%[70.6 µM],-21.8%[174 µM],-21.2%[172 µM],i
COc1cc2c(cc1CCc1ccccc1)N(C(=O)c1ccnn1C)CC21CCN(C(C)=O)CC1,2.1%,?,?,i
COc1cc2c(cc1OCc1ccccc1)N([S+](=O)([O-])c1cccc(C)c1)CC21CCN(C)CC1,-1.8%,22.4µM*,28.2µM*,i
COc1ccc2c(c1)C1(CCN(C(=O)COc3ccc(Cl)cc3)C1)C(=O)N2C (stereo not drawn),-18.8%,?,-21.1%,28.2µM*
Cc1ccc(C(=O)NC[C@H]2C[C@@H]3CCN2C[C@@H]3c2cc(-c3ccccc3)nn2C)cc1,5.1%[70.6 µM],?,?,i
Cc1ncc2c(c1CNCC1(O)CNCCOC1)CCNC2 (stereo not drawn),8.7%,i,-1.4%,i
Cc1ccc(S(=O)(=O)NC[C@H]2C[C@@H]3CCN2C[C@@H]3CN2CCc3ccccc32)cc1,-8.7%[70.6 µM],44.7µM*,28.2µM*,i
C=C[C@H]1CN2CC[C@H]1C[C@@H]2CNC(=O)Nc1cccc(SC)c1,-2.2%[70.6 µM],?,?,i
COc1ccc(C(=O)NC[C@H]2C[C@@H]3CCN2C[C@@H]3c2cc(-c3ccc4ccccc4c3)nn2C)cc1,0.6%,?,17.8µM*,i
